Some test systems named below: NCI-H23 lung; NCI-H226 lung; NCI-H322M lung; HOP-62 NSCLC; NCI-H460 lung; HOP-92 NSCLC; NCI-H522 lung; A549/ATCC NSCLC; 786-0 renal; COLO 205 colon; DU-145 prostate; K-562 leukemia; MALME-3M melanoma; MDA-MB-231 breast; RXF 393 renal; SF-268 CNS; SF-295 CNS; SF-539 CNS; UACC-257 melanoma; M14 melanoma.
Holding throughout (experiment): NCI-60 one-dose screen, 48 h (100 = growth as untreated, 0 = no growth, -100 = all killed)
Common to all, as to conditions: 10 µM unless noted

Experimental findings from PubChem BioAssay (NCI) are described below.

About 83,000 compounds went through this panel and 20% of them were active in at least one assay; those are over-represented in the sample as a whole.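 Treatment: one concentration, 48 hours, 96-well format. Scoring: percent growth, with anything below 10 considered active.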 Unmarked numbers belong to inactive results. Active and inactive are the calls of the source.

In the case of `O=C1N/C(=N/N=C(c2ccccc2)c2ccccc2)S/C1=C\c1ccc(Br)cc1`, the growth is 94.1% with NCI-H23 lung; 84.7% with NCI-H226 lung; 95% with NCI-H322M lung; 98.1% in the experiment on HOP-62 NSCLC; 98.4% in the experiment with NCI-H460 lung; 92.3% with HOP-92 NSCLC. In addition, the growth in the experiment with NCI-H522 lung is 69.6%; in the experiment with A549/ATCC NSCLC, 74.7%; in the experiment on 786-0 renal, 98%; in the experiment with COLO 205 colon, 104%; in the experiment with DU-145 prostate, 107%; in the experiment with K-562 leukemia, 89.6%. Moreover, the growth was 97.7% with MALME-3M melanoma; 94.6% in the experiment with MDA-MB-231 breast; 107% in the experiment on RXF 393 renal; 99.3% in the experiment with SF-268 CNS; 96.1% in the experiment on SF-295 CNS; 110% with SF-539 CNS. The growth in the experiment on UACC-257 melanoma was 83.5%; in the experiment on M14 melanoma, 91.8%.

As for `CC(C)n1nc(-c2ccc3oc(N)nc3c2)c2c(N)ncnc21`, the growth in the experiment with NCI-H23 lung was 2.3% (active); with NCI-H226 lung, -28.2% (active); in the experiment with NCI-H322M lung, -7.33% (active); in the experiment with HOP-62 NSCLC, -25.5% (active); in the experiment with NCI-H460 lung, 5.28% (active); with HOP-92 NSCLC it was -40% (active). In addition, the growth is 2.22% (active) with NCI-H522 lung; -6.71% (active) in the experiment on A549/ATCC NSCLC; -36.7% (active) in the experiment with 786-0 renal; -3% (active) in the experiment with COLO 205 colon; 2.37% (active) in the experiment on DU-145 prostate; 18.3% in the experiment with K-562 leukemia. The growth with MALME-3M melanoma is -40.7% (active); in the experiment on MDA-MB-231 breast, -15.1% (active); in the experiment with RXF 393 renal it was -43.1% (active); in the experiment with SF-268 CNS, -1.05% (active); in the experiment on SF-295 CNS, -50.9% (active); in the experiment on SF-539 CNS it was -43.7% (active). Also, the growth was -27.8% (active) with UACC-257 melanoma and -18.8% (active) in the experiment with M14 melanoma.

For `CCN1C(=O)N(CC)C2C1NN=c1s/c(=C3\C(=O)N(C)c4ccccc43)c(=O)n12` (stereo not given), the growth in the experiment with NCI-H23 lung is 37%; in the experiment on NCI-H226 lung, 96.7%; with NCI-H322M lung, 48.4%; in the experiment on HOP-62 NSCLC it was 29.8%; in the experiment on NCI-H460 lung, 6.21% (active); with HOP-92 NSCLC, 56.8%. Besides, the growth in the experiment with NCI-H522 lung is 21.7%; in the experiment on A549/ATCC NSCLC, 35.1%; in the experiment on 786-0 renal it was 36.9%; with COLO 205 colon, 8.01% (active); in the experiment with DU-145 prostate, 11.9%; in the experiment with K-562 leukemia it was 9.16% (active). Besides, the growth in the experiment on MALME-3M melanoma is 40.8%; in the experiment on MDA-MB-231 breast, 33.9%; with RXF 393 renal, -14.1% (active); in the experiment with SF-268 CNS, 70.5%; in the experiment on SF-295 CNS, 7.04% (active); in the experiment on SF-539 CNS it was -24.7% (active). Besides, the figures for the growth in the experiment on UACC-257 melanoma and with M14 melanoma were 94.6% and 43.1%, respectively.

For the molecule `O=C(Nc1ccc(Oc2cccc(F)c2)c(Cl)c1)c1cnccn1`, the growth with NCI-H23 lung is 44.9%; in the experiment with NCI-H226 lung, 61.8%; with NCI-H322M lung, 46.3%; in the experiment on HOP-62 NSCLC, 42.4%; in the experiment with NCI-H460 lung, 22.1%; in the experiment on HOP-92 NSCLC, 51.5%. In addition, the growth in the experiment on NCI-H522 lung is 22.3%; in the experiment with A549/ATCC NSCLC, 39.1%; with 786-0 renal it was 46.5%; in the experiment on COLO 205 colon, 15.5%; with DU-145 prostate, 19.1%; with K-562 leukemia, 13.4%. The growth was 51.4% in the experiment on MALME-3M melanoma; 53.5% in the experiment on MDA-MB-231 breast; 7.37% (active) in the experiment with RXF 393 renal; 55.5% with SF-268 CNS; 36% in the experiment on SF-295 CNS; -3.46% (active) in the experiment on SF-539 CNS. The figures for the growth with UACC-257 melanoma and in the experiment with M14 melanoma were 64.9% and 25.6%, respectively.

Consider `O=C1/C(=C/c2ccccc2)COc2ccc(O)cc21`, for which the growth in the experiment on NCI-H23 lung was 97.2%; in the experiment with NCI-H226 lung, 104%; with NCI-H322M lung, 99.3%; in the experiment with HOP-62 NSCLC, 104%; with NCI-H460 lung, 103%; with HOP-92 NSCLC, 93.7%. For the same molecule, the growth in the experiment with NCI-H522 lung was 73.5%; with A549/ATCC NSCLC, 90.5%; in the experiment with 786-0 renal, 86.9%; in the experiment with COLO 205 colon, 93.2%; in the experiment with DU-145 prostate, 88.5%; in the experiment with K-562 leukemia it was 17.5%. Also, the growth with MALME-3M melanoma was 106%; with MDA-MB-231 breast, 92.9%; in the experiment with RXF 393 renal it was 105%; with SF-268 CNS, 90.6%; in the experiment on SF-295 CNS, 107%; in the experiment on SF-539 CNS it was 108%. Also, the growth in the experiment on UACC-257 melanoma is 98.2%; in the experiment on M14 melanoma, 85.8%.

Turning to `COc1ccc(Nc2nc(Nc3cc(C)[nH]n3)c3cc(OC)c(OC)cc3n2)cc1`, the growth is -74.7% [20 µM] (active) in the experiment with NCI-H23 lung; -47.2% [20 µM] (active) in the experiment on NCI-H226 lung; -100% [20 µM] (active) in the experiment on NCI-H322M lung; -73.3% [20 µM] (active) with HOP-62 NSCLC; -75.9% [20 µM] (active) with NCI-H460 lung; -84.6% [20 µM] (active) in the experiment on HOP-92 NSCLC. The growth in the experiment with NCI-H522 lung was -39.1% [20 µM] (active); with A549/ATCC NSCLC it was -61.2% [20 µM] (active); with 786-0 renal, -83.3% [20 µM] (active); in the experiment with COLO 205 colon, -61% [20 µM] (active); in the experiment on DU-145 prostate, -86.2% [20 µM] (active); in the experiment on K-562 leukemia, -10.8% [20 µM] (active). In addition, the growth was -97.7% [20 µM] (active) in the experiment on MALME-3M melanoma; -94.2% [20 µM] (active) in the experiment with MDA-MB-231 breast; -94.4% [20 µM] (active) in the experiment with RXF 393 renal; -66.8% [20 µM] (active) with SF-268 CNS; -94.2% [20 µM] (active) in the experiment with SF-295 CNS; -97.2% [20 µM] (active) in the experiment with SF-539 CNS. The growth with UACC-257 melanoma is -76.8% [20 µM] (active); with M14 melanoma it was -75.6% [20 µM] (active).

In the case of `N#C/C(=C\c1cccc2cnccc12)N1N=NC2C=CC=CC21` (stereo not given), the growth is 48.5% in the experiment on NCI-H23 lung; 68.7% with NCI-H226 lung; 67.2% in the experiment with NCI-H322M lung; 79.9% in the experiment on HOP-62 NSCLC; 40.8% in the experiment on NCI-H460 lung; -14.6% (active) with HOP-92 NSCLC. The growth with NCI-H522 lung is 14.1%; with A549/ATCC NSCLC, 64.2%; with 786-0 renal it was 53.1%; in the experiment with COLO 205 colon, 47.4%; in the experiment on DU-145 prostate, 8.33% (active); in the experiment with K-562 leukemia, 12.4%. The growth with MALME-3M melanoma is 36%; in the experiment with MDA-MB-231 breast, 9.44% (active); in the experiment with RXF 393 renal, -17.1% (active); in the experiment on SF-268 CNS, 56.6%; in the experiment on SF-295 CNS it was 98.4%; in the experiment on SF-539 CNS, 45.7%. Besides, the growth with UACC-257 melanoma was 46.9%; in the experiment on M14 melanoma, 32.6%.
